Compound activity as filed in PubChem.
HT1080 IDH1KD tx = toxicity to HT-1080 IDH1 knockdown cells (counter line); HT-1080 IDH1 knockdown viability, ATP luminescence, 48 h; AID 686971; Potency, µM (top dose mostly 46.1 µM), actives largely listed as cytotoxic; 360,000 compounds, 2% hits
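In this qHTS, HT-1080 cells depleted of IDH1 are exposed for 48 h at 37 °C to compound titrations. Toxicity is scored from CellTiter-Glo luminescence, with DMSO as full viability and medium alone as none.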
HT1080-NT tox = kills 2HG-producing HT-1080-NT fibrosarcoma cells; HT-1080-NT fibrosarcoma viability, CellTiter-Glo ATP luminescence, 48 h; Potency, µM (doses to about 46.1 µM), actives largely listed as cytotoxic; 360,000 compounds, 1.6% hits;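 also: NT is the 2HG producing partner of a matched IDH1 knockdown line; nearly all actives have a fitted effect of over 55% in size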
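750 cells/well, RPMI + 5% FBS; 2 h settle, compound pin-transfer, 48 h at 37 degrees C. CellTiter-Glo 10 min RT, luminescence. Normalized to DMSO and media-only wells.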
TDP1 cell noCPT = qHTS for Inhibitors of human tyrosyl-DNA phosphodiesterase 1 (TDP1): qHTS in cells in absence of CPT; DT40 Tdp1-/- hTDP1 cells, no CPT, ATP luminescence, 48 h; Potency, µM (highest dose often 46.2 µM), most hits filed as inhibitors; 420,000 compounds, 15% hits; AID 686978, 2013; also: nearly all actives have a fitted effect of over 55% in size
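Cells were dispensed at 400 per well, compounds added by pin tool, plates incubated ≥48 hr at 37 °C, then CellTiter-Glo added for 30 min at room temperature before luminescence reading. Line: DT40 Tdp1-/- complemented with hTDP1; camptothecin omitted.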
IL1B secr inh = blocks inflammasome-driven IL-1 beta release; THP-1 LPS/ATP IL-1B secretion, AlphaLISA, 16 h; hits give low values; activity change, % at 57.5 µM; 360,000 compounds, 4.7% hits; AID 743279; in the data active = activity change below about -50%; inconclusive = mostly about -30% to -49%
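THP-1 cells pretreated 1 hr with compounds (up to 57.5 uM final), then stimulated with LPS (250 ng/mL final) plus ATP (1.25 mM final); secreted IL-1B measured by AlphaLISA after 16 hr, decreased signal indicating inhibition.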
TDP1 cell CPT = growth inhibition of DT40 Tdp1-/-;hTDP1 cells with camptothecin (screen for TDP1 inhibitors); AID 686979; Potency, µM (titrated, usually from 46.2 µM), hits mostly inhibitors; chicken DT40 Tdp1-/-;hTDP1 cells + 20 nM CPT, ATP luminescence, 48 h; 420,000 compounds, 12% hits; also: nearly all actives have a fitted effect of over 55% in size
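Chicken DT40 Tdp1-/- cells complemented with human TDP1, 400 cells/well, exposed to compounds plus 20 nM camptothecin for at least 48 h at 37 C; viability read as ATP content by CellTiter-Glo luminescence.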
Each line names hits and unclear results; the compound was inactive in the other large screens. Sampled rows, rich in hits. Any-hit rate of the full collection: about 19%. Unless noted, calls follow the shape of the dose curve; as a rule, active = well fitted curve in the direction sought with a large enough effect; inconclusive = small, poorly fitted or top-dose-only effect, or another doubt; inactive = no such curve, though single readings can be large; an effect the other way counts as inactive or inconclusive.

N#C/C(=C\c1cccnc1)C(=O)NC1CCCCC1	TDP1 cell noCPT 23µM, IL1B secr inh -78, TDP1 cell CPT inconclusive
CC(Sc1nnc(NC2CC2)s1)C(=O)Nc1ccc(N2CCOCC2)cc1 (stereo unspecified)	none
C[N+](C)(CCCCCI)c1ccc(/C=C/c2nc3ccccc3s2)cc1	TDP1 cell noCPT 0.56µM, TDP1 cell CPT 1µM (no result: HT1080 IDH1KD tx, HT1080-NT tox, IL1B secr inh)
Cc1ccc(OCCNc2cc(N3CCN(CCO)CC3)ccc2[N+](=O)[O-])cc1C	HT1080 IDH1KD tx inconclusive, HT1080-NT tox inconclusive, TDP1 cell noCPT 29µM, IL1B secr inh inconclusive, TDP1 cell CPT inconclusive
COc1ccccc1CCn1cnc(-c2ccc(Br)cc2)c1C(C)C	HT1080 IDH1KD tx 23.1µM, HT1080-NT tox 23.1µM, TDP1 cell noCPT 18.4µM, TDP1 cell CPT 14.6µM
C[C@H](CO)N1C[C@H](C)[C@H](CN(C)Cc2ccc(C(=O)O)cc2)OCc2ccccc2-c2c(n(C)c3ccccc23)C1=O	TDP1 cell noCPT inconclusive
CC(C)(C)OC(=O)[C@H](Cc1ccccc1)NC(=O)c1[nH]cnc1C(=O)Nc1ccccc1F	HT1080 IDH1KD tx inconclusive, TDP1 cell noCPT 15µM, IL1B secr inh inconclusive, TDP1 cell CPT 18µM
COc1cccc(C#CC2=CC(=O)C[C@H](c3ccc(F)cc3)C2)c1	HT1080 IDH1KD tx inconclusive, HT1080-NT tox inconclusive, TDP1 cell noCPT 8.2µM, IL1B secr inh -93, TDP1 cell CPT 13µM
CCCCCOc1ccc(Cn2ccnc2)cc1[N+](=O)[O-]	TDP1 cell noCPT inconclusive, TDP1 cell CPT inconclusive
O=C(NCc1ccc(F)cc1)c1ccc(Br)o1	none
Cc1cccc(NCc2ccc(N(C)C)cc2)n1	TDP1 cell CPT inconclusive
COC(=O)c1ccccc1Oc1nc(Cl)cc(OC)n1	TDP1 cell noCPT 26µM, TDP1 cell CPT 18µM
CCCCn1nc2cc(C(=O)NCc3cc(C(F)(F)F)cc(C(F)(F)F)c3)ccc2c1OC	none
CCn1nc2cc(C(=O)NCc3cc(C(F)(F)F)cc(C(F)(F)F)c3)ccc2c1OC	HT1080 IDH1KD tx inconclusive, HT1080-NT tox inconclusive, IL1B secr inh -57
CCN(CC(=O)Nc1ccccc1C(F)(F)F)C(=O)c1ccccc1Cc1ccccc1	TDP1 cell noCPT 20.6µM, TDP1 cell CPT inconclusive
COc1ccc(CCNCC(O)COc2cccc(Br)c2)cc1 (stereo unspecified)	HT1080 IDH1KD tx inconclusive, HT1080-NT tox inconclusive, TDP1 cell noCPT inconclusive, IL1B secr inh -58.6, TDP1 cell CPT inconclusive
C=CCN1c2ccccc2[C@]23C[C@@H](C(=O)OC)N(C(=O)NCCC)C2=NC(C(=O)OC)=C(C(=O)OC)[C@H]13	none
Cc1ccc(C)c(C(=O)CC2(O)C(=O)N(C)c3ccccc32)c1 (stereo unspecified)	none
O=S(=O)(c1cccc2nsnc12)N1CCc2ccccc21	none
COc1ccc(NC(=O)Cn2nnc(-c3ccccc3NS(=O)(=O)c3ccccc3)n2)cc1	HT1080 IDH1KD tx inconclusive, TDP1 cell noCPT 18.4µM, TDP1 cell CPT 23.1µM
O=C(O)c1cc(NC(=O)c2ccc3c(c2)C(=O)N(Cc2ccccc2)C3=O)cc(C(=O)O)c1	none
O=C(O)c1cc(S(=O)(=O)N2CCCCC2)ccc1Cl	none
CN(C)c1ccc(-c2ccnc3c2CC(C)(C(=O)Nc2ccccc2)O3)cc1 (stereo unspecified)	none
N/C(Cc1nc(-c2ccc(F)cc2)cs1)=N\O	IL1B secr inh -54
COc1ccccc1COCC(O)CN1CCCCC1CO (stereo unspecified)	none
O=C(C[C@@H]1C/C=C\C[C@H](NC(=O)OCC2c3ccccc3-c3ccccc32)C(=O)OC[C@@H]2CCCN2C1=O)N[C@H](CO)Cc1ccccc1	TDP1 cell noCPT 10µM, TDP1 cell CPT 7.3µM
CC1(C(=O)NCCc2c[nH]c3ccccc23)CCN1Cc1ccccc1OC(F)F (stereo unspecified)	HT1080 IDH1KD tx inconclusive, HT1080-NT tox 23µM, TDP1 cell noCPT inconclusive, TDP1 cell CPT 18µM
CC(=O)NNc1nc(-c2ccc(C)cc2)cs1	none
CCOC(=O)N1CCN(C(=O)c2ccccc2-c2ccccc2)CC1	HT1080 IDH1KD tx 7.3µM, HT1080-NT tox 10µM, TDP1 cell noCPT 3.3µM, TDP1 cell CPT 3.7µM
O=C(CC1C[C@H](C(=O)N2CCCCC2)[C@@]2(CCc3ccccc3)c3[nH]c4ccccc4c3CCN2C1=O)NCCc1ccccn1 (stereo partly specified)	TDP1 cell noCPT 16.4µM, IL1B secr inh inconclusive, TDP1 cell CPT 23.1µM
S=C(Nc1ccc2[nH]ccc2c1)NC1CCCCC1	none
COc1ccc(/C=C/C(=O)c2ccc(O)cc2)cc1COc1ccc(F)cc1	HT1080 IDH1KD tx inconclusive, HT1080-NT tox inconclusive, TDP1 cell noCPT inconclusive, IL1B secr inh -98.0, TDP1 cell CPT inconclusive
CC(=O)CCc1ccc(OCC(O)CNCCOc2ccc(C)cc2)cc1 (stereo unspecified)	IL1B secr inh inconclusive
CCOC(=O)C1CCN(C(=O)CCCNC(=O)Cn2cnc3sc(C)c(C)c3c2=O)CC1	IL1B secr inh -68
COCCn1nnnc1CN(Cc1ccco1)Cc1cc2cc3c(cc2[nH]c1=O)OCO3	TDP1 cell CPT inconclusive
CCn1nc(NC(=O)CC(C)C)c2cc3ccc(C)cc3nc21	TDP1 cell noCPT inconclusive, TDP1 cell CPT 29µM
Cc1ccc(-n2[nH]c(C)c(CCC#N)c2=O)cc1	none
CC(=O)c1ccc(N(CC(=O)NC2CCCC2)C(=O)CNC(=O)c2ccco2)cc1	none
CS(=O)(=O)Nc1ccccc1NS(C)(=O)=O	IL1B secr inh -58
O=[N+]([O-])c1cc(Br)c(OCc2nnc(-c3ccccc3)o2)c(Br)c1	TDP1 cell noCPT inconclusive
CCOC(=O)C1=C(C)NC(=O)NC1C(C)C (stereo unspecified)	none
O=C(OCn1ncc(Br)c(Br)c1=O)c1ccc(F)cc1	HT1080 IDH1KD tx 12µM, HT1080-NT tox 21µM, TDP1 cell noCPT 1µM, IL1B secr inh -97, TDP1 cell CPT 1µM
COC(=O)c1ccc(C(=O)OC)c(NC(=O)CN(C)Cc2ccc(Cl)c(Cl)c2)c1	TDP1 cell noCPT inconclusive, TDP1 cell CPT inconclusive
COc1ccc(N=C/C=C2/C=C(c3ccccc3)OC(C)(C)O2)cc1	none
NC(Cc1ccc(C(F)(F)F)cc1)c1csc(Nc2ccc(C(=O)c3ccccc3)cc2)n1 (stereo unspecified)	HT1080 IDH1KD tx inconclusive, HT1080-NT tox inconclusive, TDP1 cell noCPT inconclusive, IL1B secr inh -70, TDP1 cell CPT inconclusive
FC(F)(F)c1cccc(OCCN2CCN(Cc3ccccc3)CC2)c1	TDP1 cell noCPT inconclusive, TDP1 cell CPT 21µM
Cc1cc(Nc2ccccc2O)c2ccccc2n1	TDP1 cell noCPT inconclusive, IL1B secr inh -63, TDP1 cell CPT inconclusive
